# About 83,000 compounds went through this panel and 20% of them were active in at least one assay; those are over-represented in the sample as a whole.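 Cells were grown in 96-well plates and exposed to the test compound at a single concentration for 48 hours; results are reported as percent growth, with values below 10 considered active.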 Calls of active or inactive are those of the source.
# System: HL-60(TB) leukemia
# Test: NCI-60 one-dose screen, 48 h (100 = growth as untreated, 0 = no growth, -100 = all killed)
# Details: 10 µM unless noted
row,SMILES,growth
1,CCOC(=O)c1ccc(NC(=S)NC(=O)c2cccc(NC(=O)c3ccc(C)cc3)c2)cc1,102% (inactive)
2,CCOC(=O)C1=C(N)N(c2ccccc2)C2=C(C(=O)CC(C)(C)C2)C1c1ccccc1OC (centres undefined),99.2% (inactive)
3,O=C(CN1CCN(c2ncnc3c2cnn3-c2ccccc2)CC1)Nc1ccc(Cl)cc1,58.6% (inactive)
4,O=C(Cn1c(/C=C/c2ccccc2)nc2ccccc2c1=O)Nc1ccc(Cl)cc1,99.2% (inactive)
5,COc1ccc2[nH]c(O)c(N=NC(=O)Cn3c(-c4ccccc4)nc4cc(C)ccc43)c2c1,-50.8% (active)
6,O=C1Nc2cc(Cl)ccc2/C1=C/c1ccc(OCc2ccc(Br)cc2F)cc1,81.5% (inactive)
7,Cc1ccc(-c2ccc(SCC(=O)Nc3ccc(Cl)c(C(F)(F)F)c3)nn2)cc1,-22.3% (active)
8,O=C1c2c(c3c4cc(F)ccc4oc3c3[nH]c4ccc(Br)cc4c23)C(=O)N1O,16.9% (inactive)
9,O=C(Nc1ccc(F)c(Cl)c1)c1cc(-c2ccc(F)cc2F)ccc1O,-41.3% (active)
10,COc1ccc(-c2nc(SCC(C)C)nc(NCCc3c[nH]c4ccccc34)c2C#N)cc1,63.2% (inactive)
11,C=C1CC[C@@H]2[C@]3(C)COC(c4cn[nH]c4-c4cccc(Cl)c4)O[C@@H]3CC[C@@]2(C)[C@@H]1C/C=C1/C(=O)OCC1O (some centres undefined),-15.1% (active)
12,CC1=C2C(=C[C@@](C)(CO)[C@@H]2O)/C(=N\N)[C@](C)(O)C12CC2,-22.1% (active)
13,O=C(NNC(=O)c1ccc(OCc2nc3ccc(Cl)cc3[nH]2)cc1)Nc1ccc(Cl)c(Cl)c1,103% (inactive)
14,C=CC(=O)N1CCN(c2ccc3nc4c(nc3c2C(F)(F)F)C(=O)c2ncccc2C4=O)CC1,-24.7% (active)
15,O=C1NC(=NC23CC4CC(CC(C4)C2)C3)N/C1=C\c1ccc2ncoc2c1,-8.15% (active)
16,COc1ccc(N=Nc2c(N)nn3c(N)c(C#N)c(-c4ccc(F)cc4)nc23)cc1,74% (inactive)
17,NS(=O)(=O)c1ccc(Nc2nc(N/N=C/c3cc(Br)c(O)c(Br)c3)nc(Nc3ccccc3)n2)cc1,47.3% (inactive)
18,COc1ccc(C(=O)c2c(N)c(C#N)cn2-c2ccc([N+](=O)[O-])cc2)cc1,97.5% (inactive)
19,COc1ccc(/C=C/C(=O)c2ccc(OC)c(S(N)(=O)=O)c2)c(C(F)(F)F)c1,3.73% (active)
20,CC(=O)c1ccc(Nc2nc(SCCC(C)C)nc(-c3ccc(F)cc3)c2C#N)cc1,91.8% (inactive)

row,SMILES,growth
1,CC(C)CN1C(=O)/C(=C\C(=O)c2cc3ccccc3oc2=O)c2ccccc21,96.1% (inactive)
2,N#Cc1ccc(/C=N/NC(=O)c2[nH]c3ccc(Br)cc3c2-c2ccccc2)o1,-25.1% (active)
3,CN1C(=O)N(C)C2SC(N/N=C/c3cccs3)=NC21 (centres undefined),-19.5% (active)
4,CN(C)CCCNC(=O)c1cc(NC(=O)c2cc(NC(=O)c3ccc(/C=C/c4ccccc4)cc3)cn2C)cn1C,-37.7% (active)
5,O=C(CSc1nnc(-c2ccc3nc(-c4ccc(Cl)cc4)[nH]c3c2)o1)Nc1ccc(Br)cc1,-22.3% (active)
6,COC(=O)CC1CC1C1Cc2c(nc(N(C)S(C)(=O)=O)nc2C(C)C)-c2ccc(F)cc21 (centres undefined),58.7% (inactive)
7,CC1=C(C(=O)Nc2ccccc2)C(c2ccc3ccccc3c2)n2c(nc3ccccc32)N1 (centres undefined),57.4% (inactive)
8,COc1cc(/C=N/NC(=O)c2ccc3nc(-c4ccc(Cl)cc4)[nH]c3c2)cc(OC)c1OC,32.1% (inactive)
9,Cc1ccc2c(N)c(C(=O)Nc3ccc(OC(F)(F)F)cc3)sc2n1,61.6% (inactive)
10,COc1ccc(Cc2nn(CC(=O)N/N=C/c3ccc(F)cc3)c(=O)c3c(C)noc23)cc1,78.2% (inactive)
11,Cc1ccc(C(C)C)cc1Oc1cccc(-c2c(-c3ccc(C(F)(F)F)cc3)ncn2C2CCNCC2)n1,-83.1% (active)
12,CN(C)c1ccc(/C=C/c2nc3ccccc3c(=O)n2CC(=O)Nc2ccc(Cl)cc2)cc1,95% (inactive)
13,CN1CCc2c(sc3ncnc(N/N=C/c4cccc(Cl)c4Cl)c23)C1,-50.9% (active)
14,Nc1nc(C(F)(F)F)cs1,102% (inactive)
15,COc1cnc2c(c1)C(=O)c1c-2n(CCCNC(C)C)c(=O)c2cc(OC)c(OC)cc12,62.8% (inactive)
16,COc1ccc(NC(=O)Cn2c(/C=C/c3ccc([N+](=O)[O-])cc3)nc3ccccc3c2=O)cc1,112% (inactive)
17,COc1ccc(NC(=O)[C@H](C)N)cc1C(=O)Nc1cccc(C2CC(=O)c3c(cc(OC)c(OC)c3OC)O2)c1 (some centres undefined),69.8% (inactive)
18,Cc1cc(N=C2NC(=O)/C(=C/c3cc(C(C)(C)C)c(O)c(C(C)(C)C)c3)S2)n[nH]1,5.2% (active)
19,Clc1cccc(Cl)c1/C=C/c1cc(/C=C/c2ccc(Br)cc2)c2ccccc2n1,101% (inactive)
